Only some compounds are listed: those with a hit (about 3.7% of all), similar ones and a draw of the others.
BoNT-A LC inh2 – blocks Botulinum neurotoxin A light chain protease | inhibition, % at 10 µM | multiplex microsphere protease substrate cleavage, flow cytometry | 360,000 tested, 0.17% active | AID 588499; also: plate controls were buffer without enzyme for full effect and enzyme alone for no effect
BoNT F protease – inhibitors of Botulinum neurotoxin F light chain protease | 360,000 tested, 0.22% active | inhibition, % at 10 µM | Multiplex microsphere protease cleavage assay, flow cytometry; in the data active = inhibition above about 35%, passing the limit was not always enough; inconclusive = no clear call, values can overlap the other calls; also: plate controls were buffer without enzyme for full effect and enzyme alone for no effect
Bead autofluor – flagged as autofluorescent in microsphere protease counterscreen. fluorescence intensity (no concentration beside the values). compound autofluorescence counterscreen, microsphere flow cytometry; active compounds read high. 360,000 tested, 3.1% active. AID 624483; in the data active = fluorescence intensity above about 16000; inconclusive = no clear call, values can overlap the other calls
Vc quorum ag – inducers of Vibrio cholerae quorum light production without autoinducers; V. cholerae BH1578 lux reporter, luminescence, 6 h; activation, % at 18.7 µM; 350,000 tested, 0.16% active; AID 588436; in the data active = activation mostly above about 9.7%, no sharp cut-off; inconclusive = no clear call, values can overlap the other calls; inactive = mostly below about 3.7%
BJeLR lethal – kills HRASV12-expressing BJeLR cells; BJeLR (HRASV12) viability, CellTiter-Glo ATP luminescence, 48 h; inhibition, % (test concentration not listed); 300,000 tested, 0.17% active; AID 1554; in the data active = inhibition above about 50%; inconclusive = no clear call, values can overlap the other calls
Anthrax LF prot – inhibitors of Bacillus anthracis lethal factor protease. 360,000 tested, 0.12% active. AID 588501. P15917. inhibition, % at 10 µM. multiplex microsphere protease cleavage assay, LF; also: plate controls were buffer without enzyme for full effect and enzyme alone for no effect
Target sequence (P15917 whole entry, looked up): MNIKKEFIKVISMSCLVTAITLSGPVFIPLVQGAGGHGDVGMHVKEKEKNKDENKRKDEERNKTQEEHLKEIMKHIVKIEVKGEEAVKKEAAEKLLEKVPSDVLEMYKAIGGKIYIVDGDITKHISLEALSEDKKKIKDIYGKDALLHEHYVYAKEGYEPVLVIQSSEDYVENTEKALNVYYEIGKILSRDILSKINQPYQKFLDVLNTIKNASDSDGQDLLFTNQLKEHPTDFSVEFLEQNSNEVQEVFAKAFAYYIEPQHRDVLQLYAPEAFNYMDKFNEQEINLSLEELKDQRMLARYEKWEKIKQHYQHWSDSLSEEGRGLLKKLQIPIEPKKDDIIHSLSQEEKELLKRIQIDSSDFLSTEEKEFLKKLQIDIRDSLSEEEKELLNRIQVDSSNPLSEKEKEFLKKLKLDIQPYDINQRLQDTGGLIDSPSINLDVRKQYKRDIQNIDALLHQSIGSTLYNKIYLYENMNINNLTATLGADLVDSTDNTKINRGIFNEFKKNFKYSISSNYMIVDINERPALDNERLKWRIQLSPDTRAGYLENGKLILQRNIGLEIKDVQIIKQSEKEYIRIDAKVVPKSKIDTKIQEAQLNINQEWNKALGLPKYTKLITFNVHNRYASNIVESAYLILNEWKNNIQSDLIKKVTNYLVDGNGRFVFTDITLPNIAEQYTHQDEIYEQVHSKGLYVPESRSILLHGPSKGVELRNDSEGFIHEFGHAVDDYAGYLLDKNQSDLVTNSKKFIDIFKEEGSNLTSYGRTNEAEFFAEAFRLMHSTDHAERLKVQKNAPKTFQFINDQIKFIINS
Numbers without * were called inactive; i = inactive; ? = inconclusive; · = no result given; ! = not active in a repeat. Rule as the data show it, unless noted: active = inhibition above about 30%; inconclusive = no clear call, values can overlap the other calls; inactive = below that.

SMILES | BoNT-A LC inh2 | BoNT F protease | Bead autofluor | Vc quorum ag | BJeLR lethal | Anthrax LF prot
Cc1ccccc1NC(=S)N(CCN(C)C)C(C)c1ccccn1 (stereo not given) | 5.6 | 7.2 | 19817* | -3.2 | 23.3 | -12.1
O=C(O)CCc1nn2c3ccccc3n(CCN3CCCCC3)c2nc1=O | -3.5 | -6.1 | 17537* | -0.1 | 2.0 | -0.4
OC(COc1ccc2cc(Br)ccc2c1)CN1CCCC1 (stereo not given) | -3.4 | -5.3 | 23249* | -0.2 | 3.4 | -4.2
CCCC1NC(=O)c2cccnc2-n2c1nc1ccc(Br)cc1c2=O (stereo not given) | -0.1 | -0.9 | 2874 | -0.4 | · | -0.6
COC(=O)c1cc(OC)c(OC)cc1NC(=O)CN1CCCCC1 | 0.5 | -3.7 | 22761* | i | 0.4 | -4.1
CNc1cc(-c2cc(OC)ccc2OC)ncn1 | -0.7 | -9.7 | 4059 | i | · | -5.3
COc1cc2c(cc1OC)CN(C(C)C(=O)Nc1ccc(NC(C)=O)cc1)CC2 (stereo not given) | -3.7 | -7.6 | 17392* | i | -0.2 | -4.6
O=C1/C(=C/c2ccc(O)cc2)SC(=S)N1CC1CCCO1 (stereo not given) | 1.9 | 4.6 | 5148 | 2.2 | -13.9 | -7.3
CC(=O)c1cc(C#N)c(SCC(=O)O)nc1C | 1.4 | 2.6 | ? | i | 1.0 | 0.0
CNC(=O)C1Cc2c(-c3ccc4c(c3)OCO4)ccnc2O1 (stereo not given) | -0.7 | -2.1 | 3029 | 0.9 | · | -4.1
COc1cc(NC(=O)[C@H]2O[C@@H](n3ccc(N)nc3=O)[C@H](O)[C@@H]2O)cc(OC)c1OC | 0.5 | 11.4 | 5852 | · | · | -11.4
CN(CC(=O)Nc1cccc(F)c1)C(=O)c1cccnc1Sc1ccc(Cl)cc1 | 1.5 | -9.7 | 5590 | -2.6 | -2.3 | -3.3
CCCCCc1cc(O)c2c(C)cc(=O)oc2c1 | -3.1 | -7.0 | 23187* | i | 8.2 | -1.1
Cc1ccc([N+](=O)[O-])cc1N=Cc1ccc(Br)s1 | 0.4 | 1.5 | 20554* | -0.2 | 3.7 | -4.7
O=C(NCc1ccc2c(c1)OCO2)C(=O)NCC1CCCO1 (stereo not given) | 0.1 | 5.7 | 4706 | i | 0.3 | -6.9
CCCCC(=O)N(C)c1c(CC)nc2c(OCC(=O)c3ccc(Cl)cc3Cl)cccn12 | 0.6 | 0.5 | 3904 | i | · | -5.1
Nc1nnc(Cc2c[nH]c3ccccc23)s1 | 1.4 | -2.7 | 23973* | i | -1.6 | 2.0
O=C(Cn1cncn1)NCc1cccc2ccccc12 | ? | 0.7 | 22835* | 6.1 | -13.6 | -2.0
CC(C)C(O)(C#CCN1CCCC1)c1ccccc1 (stereo not given) | -0.6 | -16.4 | 2783 | i | -5.9 | -2.5
Cc1onc(-c2ccccc2Cl)c1C(=O)Nc1ccc(S(=O)(=O)NCC2CCCO2)cc1 (stereo not given) | -0.8 | -2.8 | 7936 | i | 1.5 | -3.7
CCn1c(SCC(=O)N/N=C/C=C\c2ccccc2[N+](=O)[O-])nnc1-c1ccccc1 | -1.1 | -2.3 | 16357* | -1.8 | 10.1 | -2.7
O=C(NCc1ccc(F)cc1)c1cc(S(=O)(=O)N2CCOCC2)ccc1F | ? | 7.1 | 21187* | -0.7 | 8.2 | 0.0
Cc1nn(CC(C)C)c(=S)[nH]c1=O | ? | -6.3 | 23998* | 0.1 | -2.6 | -1.1
CC1(C)OC(=O)N(CCc2ccccc2)C1(C)O (stereo not given) | -4.0 | -7.0 | 25029* | i | -5.4 | -1.6
CN(CCOc1ccc(Cl)cc1)c1ccc(S(=O)(=O)N2CCCCC2)cn1 | ? | -6.0 | 24914* | i | · | -4.4
SMILES | BoNT-A LC inh2 | BoNT F protease | Bead autofluor | Vc quorum ag | BJeLR lethal | Anthrax LF prot
CCOc1ccc(C(=O)N2CCN(c3cccc(C)c3C)CC2)cc1 | -2.5 | -5.8 | 17197* | i | 2.4 | -1.2
CCOC(=O)[C@]12CCCC=C1N(Cc1cccc3ccccc13)C(=O)[C@H](CC(=O)N1CCCC1)C2 | -1.8 | -18.5 | 4908 | · | · | -13.4
CCOc1ccc(C2C(C#N)=C(N)Oc3cc(O)ccc32)cc1OCC (stereo not given) | 0.4 | 6.3 | 4284 | i | -2.9 | -15.6
COc1ccc(C(=O)Nc2ccccc2C(=O)N(Cc2ccco2)C(C(N)=O)C(C)C)cc1 (stereo not given) | 0.3 | 2.9 | 22943* | -1.4 | -2.5 | -1.8
CCCNC(=O)OC1CC2CC1[C@H]1CCCCN1C2=O (stereo not given in full) | 0.6 | -2.3 | 4383 | · | · | -8.7
CCOc1cccc(-c2nnc(SCC(=O)Nc3cccc(OC)c3)n2N)c1 | 0.9 | 2.5 | 21734* | i | 1.3 | -2.9
CCC1(C)Cc2ccccc2-c2nc(NCCO)n(-c3ccccc3)c(=O)c21 (stereo not given) | -0.3 | -5.1 | 16333* | i | 2.2 | -4.9
CCc1ccc(-c2cc(-c3n[nH]c(=S)n3CC)c3ccccc3n2)cc1 | · | · | · | · | 0.6 | ·
O=C(Nc1ccc(F)cc1)N1CCOCC1 | ? | 3.5 | 19165* | 3.6 | 0.0 | -0.4
CC(C)[C@H](NC(=O)c1ccco1)C(=O)Nc1ccc(N2CCCCCC2)cc1 | -0.1 | -3.2 | 3947 | -0.3 | · | 3.5
Cc1ccc(S(=O)(=O)N2C[C@H]3N(C(=O)OC(C)C)N(C(=O)OC(C)C)C[C@H](OC(=O)NCC4CCCCC4)[C@@]3(O)C2)cc1 | 0.1 | -2.4 | 3751 | -0.5 | · | -3.8
COc1cc(CN2C(=O)NC(=O)C3(Cc4cc(C)ccc4N(C)C3)C2=O)cc(OC)c1 (stereo not given) | -0.5 | -1.8 | 22009* | i | · | -1.9
COC(=O)c1ccccc1NC(=S)NC(=O)CC(C)C | 2.3 | 1.3 | 22351* | -0.3 | 0.5 | -1.0
Cc1ccc(N2C(=O)c3cccc4c(N5CCN(C)CC5)ccc(c34)C2=O)c2cccnc12 | · | · | · | · | 1.3 | ·
CCc1ccccc1OCC(=O)Nc1ccc(N2CCCC2)cc1C | -14.3 | -3.9 | 23739* | -2.1 | · | -1.0
COc1ccccc1CNc1nc(Nc2ccccc2-n2cccn2)c2sccc2n1 | -0.1 | -2.4 | 3695 | i | · | -2.9
CCc1c(C)sc(NC(=O)c2cc(C)on2)c1C#N | 1.8 | 11.2 | 6711 | i | -2.0 | -3.5
CCOC(=O)c1cc(NC(=O)C2C3C=CC(O3)C2C(=O)O)cc(C(=O)OCC)c1 (stereo not given) | -3.4 | -13.4 | 3494 | -0.9 | -0.5 | -10.1
Cc1cccc(C)c1-n1nnnc1C1(C)CCC(=O)N1C1CC1 (stereo not given) | 1.0 | -4.8 | 5972 | · | · | -0.2
O=C(CC(Nc1ccccc1)C(=O)O)c1ccccc1 (stereo not given) | 1.0 | 42.0* | 3527 | -0.6 | 0.2 | 1.4
CC(=NO)C1CCC2C3CCC4=CC(=NO)CCC4(C)C3C(=O)CC12C (stereo not given) | 0.7 | 6.7 | 3535 | i | · | -7.4
O=C1c2cccc3cccc(c23)C(c2nc3ccccc3[nH]2)N1C1CC1 (stereo not given) | -0.9 | 2.4 | 4513 | · | · | -8.5

Assay outcomes deposited in PubChem by several laboratories.
